Among the data in PubChem BioAssay (EPA / NIEHS) are outcome and AC50 values, retold here.

The nature of assay [1]: ATG_M_32_CIS: Attagene CIS-FACTORIAL HepG2 Assay for M32 Transcription Factor (Internal Marker) (AID 2282949).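 Also: background control marker of the multiplexed CIS panel rather than a real target.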 The conditions noted are these: HepG2 Attagene cis-factorial M32 reporter, mRNA; actives raise or lower the signal. The essentials: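 Following 24 h chemical exposure of HepG2 cells transiently expressing cis-promoter reporter constructs, reporter transcript levels were determined by RT-PCR with fluorescent labelling and capillary electrophoresis, then fitted bidirectionally against DMSO.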

The nature of assay [2]: ATG_M_06_CIS: Attagene CIS-FACTORIAL HepG2 Assay for M06 Transcription Factor (Internal Marker) (AID 2282950). The following applies: HepG2 Attagene CIS-FACTORIAL M06 internal marker reporter; actives raise or lower the signal. In outline: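 Internal background marker within multiplexed cis-reporter HepG2 system. Cells transiently transfected, dosed 24 h; reporter mRNA measured by RT-PCR, HpaI digestion and capillary electrophoresis. Bidirectional fit relative to DMSO.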

Assay [3] deals with Hypoxia-inducible factor 1-alpha (Homo sapiens) (UniProt Q16665). Put plainly: ATG_HIF1a_CIS: Attagene CIS-FACTORIAL HepG2 Assay for human Hypoxia Inducible Factor 1 (HIF1A) (AID 2282951). The conditions noted are these: HepG2 Attagene cis-factorial HIF1a reporter transcription; actives raise or lower the signal. In outline: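 Measures endogenous transcription-factor activity through cis-regulated reporter mRNA in HepG2. Cells dosed 24 h; transcripts quantified by RT-PCR with 6-FAM-labelled products separated by capillary electrophoresis; DMSO serves as negative control.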

Assay [4] addresses Hepatocyte nuclear factor 6 (Homo sapiens) (UniProt Q9UBC0). As to the kind of experiment: ATG_HNF6_CIS: Attagene CIS-FACTORIAL HepG2 Assay for human Hepatocyte Nuclear Factor 6 (HNF6) (AID 2282952). The conditions noted are these: HepG2 Attagene cis-factorial HNF6 reporter transcription; actives raise or lower the signal. In outline:
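HepG2, transient MRTU transfection (cis promoters); 24 h chemical exposure; total RNA → oligo(dT) RT → PCR → 6-FAM labelling → HpaI cut → CE; bidirectional fit vs DMSO.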

For assay [5], the target named is Heat shock factor protein 1 (Homo sapiens) (UniProt Q00613). Put plainly: ATG_HSE_CIS: Attagene CIS-FACTORIAL HepG2 Assay for human Heat Shock Transcription Factor 1 (HSE) (AID 2282953). The conditions noted are these: HepG2 HSE cis-reporter, Attagene RNA transcription; actives raise or lower the signal. The essentials: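 HepG2 cells transfected with cis-promoter reporter units sensing endogenous transcription factor activity; reporter mRNA quantified 24 h post-dose by RT-PCR and capillary electrophoresis of 6-FAM-labelled products. Bidirectional fitting against DMSO.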

Assay [6] can be described thus: ATG_MRE_CIS: Attagene CIS-FACTORIAL HepG2 Assay for human Metal Responsive Element (MRE) (AID 2282954). The following applies: HepG2 MRE cis-reporter transcription, Attagene multiplex; actives raise or lower the signal. In outline: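 HepG2 cells transiently transfected with multiple cis-element reporter units measure endogenous MTF1-driven transcription. After 24 h compound exposure, reporter mRNA is quantified by RT-PCR with 6-FAM labelling, HpaI digestion and capillary electrophoresis; bidirectional fits versus DMSO.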

Assay [7] in a line: ATG_PBREM_CIS: Attagene CIS-FACTORIAL HepG2 Assay for human Phenobarbital-responsive Enhancer Module (PBREM) (AID 2282955). The conditions noted are these: HepG2 PBREM cis-reporter, Attagene multiplexed transcription; actives raise or lower the signal. In outline:
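Fluorescence of labelled reporter cDNA fragments, resolved by capillary electrophoresis, gives mRNA induction in transfected HepG2 cells treated for 24 h; DMSO serves as negative control and baseline.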

For assay [8], the target named is Paired box protein Pax-6 (Homo sapiens) (UniProt P26367). As to the kind of experiment: ATG_Pax6_CIS: Attagene CIS-FACTORIAL HepG2 Assay for human Paired Box 6 (PAX6) (AID 2282956). The following applies: HepG2 CIS-FACTORIAL PAX6 reporter transcription, RNA readout; actives raise or lower the signal. In outline: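 After twenty-four hours of chemical exposure, transfected HepG2 cells are harvested for RNA. Cis-promoter reporter transcripts are amplified, fluorescently labelled and sized by capillary electrophoresis, with gain and loss of signal scored against DMSO.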

Assay [9] can be described thus: ATG_PXRE_CIS: Attagene CIS-FACTORIAL HepG2 Assay for human Pregnane X Receptor Element (PXRE) (AID 2282957). The following applies: HepG2 Attagene CIS-FACTORIAL PXRE reporter, mRNA; actives raise or lower the signal. The essentials: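 Transfect HepG2 with MRTUs (cis promoter elements); dose chemical, incubate 24 h; isolate RNA, RT with oligo(dT), PCR, 6-FAM label, HpaI cut, CE. Gain/loss fit vs DMSO.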

Assay [10] can be described thus: ATG_PPRE_CIS: Attagene CIS-FACTORIAL HepG2 Assay for human Peroxisome Proliferator-activated Response Element (PPRE) (AID 2282958). The following applies: HepG2 PPRE cis-element reporter, Attagene transcription factor profiling; actives raise or lower the signal. In outline:
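Cells are first transfected transiently with the multiplexed reporter library, then dosed for 24 h. Total RNA is reverse-transcribed, amplified, fluorescently end-labeled and HpaI-cut before capillary electrophoresis; activity is fitted bidirectionally against DMSO controls.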

Assay [11] can be described thus: ATG_RORE_CIS: Attagene CIS-FACTORIAL HepG2 Assay for human RAR-related Orphan Receptor Element (RORE) (AID 2282959). The following applies: HepG2 Attagene cis-factorial RORE reporter, mRNA; actives raise or lower the signal. The essentials: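 Cells were HepG2 carrying transfected cis-regulated reporter constructs, dosed for 24 hours. Total RNA was reverse-transcribed and reporter cDNA amplified, fluorescently labeled and sized by capillary electrophoresis. Activity was fitted bidirectionally relative to DMSO.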

The nature of assay [12]: ATG_Sox_CIS: Attagene CIS-FACTORIAL HepG2 Assay for human SRY-box transcription factor (SOX) (AID 2282960). The conditions noted are these: HepG2 Attagene cis-factorial SOX reporter, mRNA; actives raise or lower the signal. In outline:
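Transient MRTU transfection of HepG2; 24 h compound incubation; TriZol RNA, oligo(dT) RT, PCR, 6-FAM primer extension, HpaI cut, CE. Bidirectional fit, DMSO = baseline.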

In assay [13] the target is Transcription factor Sp1 (Homo sapiens) (UniProt P08047). Put plainly: ATG_Sp1_CIS: Attagene CIS-FACTORIAL HepG2 Assay for human Specificity Protein 1 (Sp1) (AID 2282961). The conditions noted are these: HepG2 Sp1 cis-reporter transcription, actives raise or lower the signal. The essentials: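 Endogenous Sp1 activity was gauged in human liver HepG2 cells bearing transfected reporter units under a cis-regulating promoter. After 24 h dosing, reporter mRNA was quantified by RT-PCR with capillary electrophoresis, and activity fitted bidirectionally versus DMSO.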

A short description of assay [14]: ATG_SREBP_CIS: Attagene CIS-FACTORIAL HepG2 Assay for human Sterol Regulatory Element Binding (SREBP) (AID 2282962). The following applies: HepG2 Attagene cis-factorial SREBP reporter, mRNA; actives raise or lower the signal. The essentials:
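Twenty-four hours after chemical dosing of transfected HepG2 cultures, reporter RNA was converted to cDNA, amplified, end-labelled with 6-FAM and resolved by capillary electrophoresis. Responses were fitted relative to DMSO.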

Assay [15] has as its target Signal transducer and activator of transcription 3 (Homo sapiens) (UniProt P40763). As to the kind of experiment: ATG_STAT3_CIS: Attagene CIS-FACTORIAL HepG2 Assay for human Signal Transducer and Activator of Transcription 3 (STAT3) (AID 2282963). The conditions noted are these: HepG2, Attagene cis-factorial STAT3 reporter transcription; actives raise or lower the signal. The essentials: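 HepG2 cells transiently transfected with cis-element-driven multiple reporter transcription units; after 24 h chemical exposure, reporter mRNA measured by RT-PCR, 6-FAM primer-extension labelling, HpaI digestion and capillary electrophoresis. Bidirectional fitting versus DMSO baseline.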

Assay [16] can be described thus: ATG_TA_CIS: Attagene CIS-FACTORIAL HepG2 Assay for human TA Basal Promoter (AID 2282964). The following applies: HepG2 Attagene CIS-factorial TA basal promoter reporter; actives raise or lower the signal. The essentials:
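HepG2 cells transiently transfected with multiple reporter units under cis promoter elements, reporting endogenous transcription factor activity; this endpoint tracks the TA basal promoter as background control. Reporter mRNA after 24 h dosing measured by RT-PCR/capillary electrophoresis; bidirectional fits versus DMSO.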

A short description of assay [17]: ATG_TCF_b_cat_CIS: Attagene CIS-FACTORIAL HepG2 Assay for human T-Cell-Factor with beta-catenin (TCF/b-cat) (AID 2282965). The conditions noted are these: HepG2 TCF/beta-catenin cis-reporter transcription, actives raise or lower the signal. In outline:
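Using capillary electrophoresis as the read-out, labelled reporter cDNA fragments from transiently transfected HepG2 were sized and quantified. Exposure lasted 24 hours; activity in either direction was referenced to DMSO.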

Assay [18] is described as follows: ATG_TAL_CIS: Attagene CIS-FACTORIAL HepG2 Assay for human TAL Basal Promoter (AID 2282966).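 Also: background control endpoint measuring basal TAL promoter reporter mRNA not a specific factor.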 The following applies: HepG2 Attagene cis-factorial TAL promoter reporter; actives raise or lower the signal. In outline: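 Fluorescence of labelled reporter cDNA fragments, resolved by capillary electrophoresis, gave the readout. Human HepG2 liver cells carried transiently transfected cis-element reporter units and were treated for 24 hours; activity was fitted bidirectionally against DMSO.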

Assay [19] is described as follows: ATG_TGFb_CIS: Attagene CIS-FACTORIAL HepG2 Assay for human Transforming Growth Factor (TGF) (AID 2282967). The conditions noted are these: HepG2 Attagene CIS TGFb reporter, mRNA transcription; actives raise or lower the signal. The essentials:
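HepG2 cells transiently transfected with cis-promoter-driven multiple reporter units measure endogenous TF activity; reporter mRNA quantified at 24 h by RT-PCR, FAM labeling, HpaI digestion and capillary electrophoresis. Bidirectional fit vs DMSO.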

A short description of assay [20]: ATG_VDRE_CIS: Attagene CIS-FACTORIAL HepG2 Assay for human Vitamin D Receptor Element (VDRE) (AID 2282968). The following applies: HepG2 VDRE cis-reporter transcription, actives raise or lower the signal. The essentials: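 HepG2 cells transiently transfected with cis-element reporter units, dosed 24 h; reporter mRNA measured by RT-PCR, 6-FAM labeling, HpaI digestion and capillary electrophoresis. Activity fitted bidirectionally against DMSO baseline.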

Activity calls are given as the source filed them. The calls were made as follows: active = hit-call score of the fitted dose curve at least 0.9, where 1 is the maximum; inactive = score below 0.9.

Hypoxia-inducible factor 1-alpha (Homo sapiens), sequence (Q16665 whole entry, looked up): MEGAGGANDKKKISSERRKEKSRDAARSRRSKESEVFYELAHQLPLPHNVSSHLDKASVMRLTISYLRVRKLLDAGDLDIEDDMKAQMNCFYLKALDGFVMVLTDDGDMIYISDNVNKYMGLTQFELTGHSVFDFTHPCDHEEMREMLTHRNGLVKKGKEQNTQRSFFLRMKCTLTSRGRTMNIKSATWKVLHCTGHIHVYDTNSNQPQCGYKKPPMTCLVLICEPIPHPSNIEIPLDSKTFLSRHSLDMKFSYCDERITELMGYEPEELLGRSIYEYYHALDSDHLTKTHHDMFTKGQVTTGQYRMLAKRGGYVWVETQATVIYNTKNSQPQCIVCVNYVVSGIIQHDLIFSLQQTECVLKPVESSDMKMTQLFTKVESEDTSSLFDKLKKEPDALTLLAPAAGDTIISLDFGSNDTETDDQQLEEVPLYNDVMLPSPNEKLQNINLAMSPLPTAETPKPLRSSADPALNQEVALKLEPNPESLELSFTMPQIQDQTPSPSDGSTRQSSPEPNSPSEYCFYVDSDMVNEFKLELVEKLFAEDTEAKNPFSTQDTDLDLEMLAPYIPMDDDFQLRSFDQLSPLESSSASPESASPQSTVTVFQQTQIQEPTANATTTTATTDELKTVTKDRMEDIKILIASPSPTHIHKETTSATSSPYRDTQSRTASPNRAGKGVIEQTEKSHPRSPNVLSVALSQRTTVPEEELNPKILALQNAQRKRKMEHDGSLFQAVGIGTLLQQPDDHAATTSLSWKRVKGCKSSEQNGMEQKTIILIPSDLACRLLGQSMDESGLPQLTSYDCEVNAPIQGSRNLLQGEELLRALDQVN
Hepatocyte nuclear factor 6 (Homo sapiens), sequence (Q9UBC0 whole entry, looked up): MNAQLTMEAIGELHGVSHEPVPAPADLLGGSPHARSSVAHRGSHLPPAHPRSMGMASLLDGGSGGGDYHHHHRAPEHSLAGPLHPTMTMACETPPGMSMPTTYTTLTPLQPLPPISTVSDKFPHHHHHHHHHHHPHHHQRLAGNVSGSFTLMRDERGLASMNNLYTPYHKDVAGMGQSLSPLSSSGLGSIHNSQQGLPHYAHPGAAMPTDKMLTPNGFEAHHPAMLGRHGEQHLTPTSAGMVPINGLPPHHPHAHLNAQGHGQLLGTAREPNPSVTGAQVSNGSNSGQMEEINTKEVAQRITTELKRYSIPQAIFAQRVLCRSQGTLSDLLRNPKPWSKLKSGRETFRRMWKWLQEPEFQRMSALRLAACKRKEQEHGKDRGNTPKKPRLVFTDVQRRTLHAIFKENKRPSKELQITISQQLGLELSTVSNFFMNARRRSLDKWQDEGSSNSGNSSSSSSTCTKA
Transcription factor Sp1 (Homo sapiens), sequence (P08047 whole entry, looked up): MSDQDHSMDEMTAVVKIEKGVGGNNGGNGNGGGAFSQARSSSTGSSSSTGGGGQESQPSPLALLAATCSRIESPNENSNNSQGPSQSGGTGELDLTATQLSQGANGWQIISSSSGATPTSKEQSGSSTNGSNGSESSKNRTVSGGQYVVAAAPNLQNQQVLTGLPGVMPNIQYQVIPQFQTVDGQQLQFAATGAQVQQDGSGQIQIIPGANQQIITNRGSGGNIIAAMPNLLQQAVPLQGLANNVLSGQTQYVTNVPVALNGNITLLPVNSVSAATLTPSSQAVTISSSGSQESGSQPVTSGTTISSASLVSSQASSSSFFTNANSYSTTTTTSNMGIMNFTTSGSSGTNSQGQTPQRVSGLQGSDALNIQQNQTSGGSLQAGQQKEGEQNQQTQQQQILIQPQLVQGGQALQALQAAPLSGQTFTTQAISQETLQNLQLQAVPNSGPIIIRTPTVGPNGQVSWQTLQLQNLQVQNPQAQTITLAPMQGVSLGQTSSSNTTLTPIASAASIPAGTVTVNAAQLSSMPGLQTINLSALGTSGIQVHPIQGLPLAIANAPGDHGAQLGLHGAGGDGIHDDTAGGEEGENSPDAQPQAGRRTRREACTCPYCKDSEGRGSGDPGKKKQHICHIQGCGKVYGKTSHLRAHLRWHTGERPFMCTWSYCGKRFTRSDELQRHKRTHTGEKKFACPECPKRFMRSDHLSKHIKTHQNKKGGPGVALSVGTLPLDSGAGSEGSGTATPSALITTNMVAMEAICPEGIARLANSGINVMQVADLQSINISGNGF
Heat shock factor protein 1 (Homo sapiens), sequence (Q00613 whole entry, looked up): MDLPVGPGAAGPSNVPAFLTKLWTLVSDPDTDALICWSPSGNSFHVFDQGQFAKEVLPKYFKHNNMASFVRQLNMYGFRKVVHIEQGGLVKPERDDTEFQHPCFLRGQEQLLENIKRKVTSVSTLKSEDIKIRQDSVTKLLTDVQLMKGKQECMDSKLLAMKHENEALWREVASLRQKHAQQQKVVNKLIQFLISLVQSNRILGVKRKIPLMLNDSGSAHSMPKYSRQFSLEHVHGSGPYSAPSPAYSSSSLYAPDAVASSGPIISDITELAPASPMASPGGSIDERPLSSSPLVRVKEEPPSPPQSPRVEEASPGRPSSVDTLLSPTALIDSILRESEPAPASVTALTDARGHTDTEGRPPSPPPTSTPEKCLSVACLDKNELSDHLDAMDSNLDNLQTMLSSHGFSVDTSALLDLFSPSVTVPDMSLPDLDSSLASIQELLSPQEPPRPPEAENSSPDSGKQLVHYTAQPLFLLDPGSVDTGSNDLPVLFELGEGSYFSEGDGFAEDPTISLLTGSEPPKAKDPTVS
Paired box protein Pax-6 (Homo sapiens), sequence (P26367 whole entry, looked up): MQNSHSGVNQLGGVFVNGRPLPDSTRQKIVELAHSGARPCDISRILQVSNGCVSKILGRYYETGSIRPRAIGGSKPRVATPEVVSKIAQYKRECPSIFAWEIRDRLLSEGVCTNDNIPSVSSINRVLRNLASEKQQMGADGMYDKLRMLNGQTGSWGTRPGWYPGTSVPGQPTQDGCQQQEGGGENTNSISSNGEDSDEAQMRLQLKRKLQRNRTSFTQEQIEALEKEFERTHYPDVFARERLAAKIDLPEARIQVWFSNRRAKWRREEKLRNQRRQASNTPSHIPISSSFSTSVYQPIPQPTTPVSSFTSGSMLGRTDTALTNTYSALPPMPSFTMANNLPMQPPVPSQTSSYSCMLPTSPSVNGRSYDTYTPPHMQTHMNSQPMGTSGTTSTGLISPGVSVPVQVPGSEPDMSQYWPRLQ
Signal transducer and activator of transcription 3 (Homo sapiens), sequence (P40763 whole entry, looked up): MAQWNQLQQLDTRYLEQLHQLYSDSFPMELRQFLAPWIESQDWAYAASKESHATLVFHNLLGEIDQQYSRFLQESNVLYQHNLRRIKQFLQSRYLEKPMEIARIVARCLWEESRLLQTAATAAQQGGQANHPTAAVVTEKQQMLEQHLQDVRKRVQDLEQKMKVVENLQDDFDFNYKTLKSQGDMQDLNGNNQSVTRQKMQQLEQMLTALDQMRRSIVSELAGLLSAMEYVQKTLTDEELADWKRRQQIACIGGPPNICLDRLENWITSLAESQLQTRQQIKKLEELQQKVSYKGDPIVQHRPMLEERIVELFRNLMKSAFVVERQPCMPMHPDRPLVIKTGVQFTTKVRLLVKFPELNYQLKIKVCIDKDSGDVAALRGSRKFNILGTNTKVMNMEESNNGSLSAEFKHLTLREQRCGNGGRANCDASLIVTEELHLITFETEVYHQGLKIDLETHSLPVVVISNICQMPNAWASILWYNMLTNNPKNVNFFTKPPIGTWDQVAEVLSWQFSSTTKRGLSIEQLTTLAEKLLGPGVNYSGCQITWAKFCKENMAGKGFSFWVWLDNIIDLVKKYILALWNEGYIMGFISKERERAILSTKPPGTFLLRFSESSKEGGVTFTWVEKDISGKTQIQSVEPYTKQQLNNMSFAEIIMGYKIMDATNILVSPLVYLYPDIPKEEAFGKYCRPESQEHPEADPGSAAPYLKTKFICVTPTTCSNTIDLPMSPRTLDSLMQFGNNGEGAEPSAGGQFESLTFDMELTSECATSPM

As for `C=CC(F)(F)C(F)(F)C(F)(F)C(F)(F)F`, the molecule was classed as inactive in assay [1], in assay [2], in [3], in assay [4], in assay [5] and in assay [6]. Further, the result in assay [7], in assay [8], in [9], in assay [10], in assay [11] and in assay [12] was inactive. For the same molecule, the call in [13], in [14], in assay [15], in assay [16], in [17] and in assay [18] was inactive. For the same molecule, the molecule was classed as inactive in assay [19] and in assay [20].

Broadly, the AC50 is the concentration at which the activity in the assay is half-maximal. As to `O=C(c1cc(O)c(O)c(O)c1)c1ccc(O)c(O)c1O`, the result in [1], in assay [2], in [4], in [5], in assay [6] and in assay [7] was inactive. The molecule was called inactive in assay [8], in [9], in assay [10], in assay [11], in assay [12] and in assay [13]. The molecule was classed as inactive in [14], in assay [15], in [16], in [17], in [18] and in [19]. Moreover, in [20], the molecule was classed as inactive. Also, the AC50 in assay [3] was 53.5 µM (active).

`FC(F)(F)N1C(F)(F)C(F)(F)OC(F)(F)C1(F)F`: the result in [1], in assay [2], in assay [3], in assay [4], in assay [5] and in [6] was inactive. Further, the outcome in assay [7], in [8], in assay [9], in assay [10], in [11] and in assay [12] was inactive. Also, the molecule was called inactive in assay [13], in [14], in [15], in assay [16], in assay [17] and in [18]. The call in assay [19] and in assay [20] was inactive.
